Screening results from PubChem.
Shown are actives, neighbours in structure and some others; about 1.5% of the full set was active somewhere.
cardiac RTF act = cardiac RTF calcium sensitivity activators, primary screen, biochemical, IANBD-TnC fluorescence, EC20 calcium; Troponin I, cardiac muscle (Homo sapiens) + Troponin T, cardiac muscle (Homo sapiens) + …; IANBD-labeled TnC RTF fluorescence at EC20 calcium; 0% EC20 calcium, 100% full calcium; activation, % at 7.2 µM; hit rate 0.24% among 340,000; AID 493008, 2010;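 active = activation above the mean over all tested compounds plus 3 SD, cut at about 30% in these data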;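 also: rise in fluorescence read as greater calcium sensitivity of cardiac thin filaments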
IDE cell inh = human IDE inhibitors in live cells, primary screen, fluorescence polarization, HEK cells, FAbetaB substrate; inhibition, % at 5.59 µM; AID 434962, 2010; FAbetaB cleavage; hit rate 0.41% among 320,000;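 active = percent inhibition above the average of all tested compounds plus 3 SD, set per screening campaign, cut at about 16% in these data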;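 also: IDE supplied by intact live HEK cells; FP after avidin binding of uncleaved biotin substrate so inhibition keeps polarization high; 0% = DMSO wells and 100% = 60 µM reference IDE inhibitor Ii1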
Target sequence (P14735 whole entry, looked up): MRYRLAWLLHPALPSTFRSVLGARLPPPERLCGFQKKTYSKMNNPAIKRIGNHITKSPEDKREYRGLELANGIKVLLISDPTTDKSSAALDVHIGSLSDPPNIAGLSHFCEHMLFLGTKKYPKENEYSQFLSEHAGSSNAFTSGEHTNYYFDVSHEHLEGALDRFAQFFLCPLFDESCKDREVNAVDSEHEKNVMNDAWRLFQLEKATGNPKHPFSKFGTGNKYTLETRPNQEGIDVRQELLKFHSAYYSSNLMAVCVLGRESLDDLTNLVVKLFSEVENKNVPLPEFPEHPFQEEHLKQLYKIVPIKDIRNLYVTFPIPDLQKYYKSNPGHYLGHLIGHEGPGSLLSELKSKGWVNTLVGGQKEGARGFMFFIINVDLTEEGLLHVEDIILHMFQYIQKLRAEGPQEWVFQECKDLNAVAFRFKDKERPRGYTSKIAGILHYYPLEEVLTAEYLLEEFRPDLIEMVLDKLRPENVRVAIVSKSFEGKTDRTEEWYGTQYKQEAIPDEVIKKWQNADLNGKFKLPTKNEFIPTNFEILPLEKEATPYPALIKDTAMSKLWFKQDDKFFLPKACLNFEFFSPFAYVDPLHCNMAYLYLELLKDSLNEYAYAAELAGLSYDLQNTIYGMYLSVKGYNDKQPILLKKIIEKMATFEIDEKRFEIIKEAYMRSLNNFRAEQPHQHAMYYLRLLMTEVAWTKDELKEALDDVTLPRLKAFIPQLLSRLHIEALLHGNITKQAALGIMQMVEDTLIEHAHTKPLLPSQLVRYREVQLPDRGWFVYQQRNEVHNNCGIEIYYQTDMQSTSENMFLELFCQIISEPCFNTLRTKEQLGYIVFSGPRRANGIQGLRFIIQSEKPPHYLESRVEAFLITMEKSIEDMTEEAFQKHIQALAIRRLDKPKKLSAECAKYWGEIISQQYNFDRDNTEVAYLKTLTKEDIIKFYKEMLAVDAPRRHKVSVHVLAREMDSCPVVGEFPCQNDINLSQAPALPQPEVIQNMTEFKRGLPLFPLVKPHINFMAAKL
RTF Ca sens inh = cardiac RTF calcium sensitivity inhibitors, primary screen, biochemical, IANBD-TnC fluorescence, EC70 calcium; IANBD-labeled cardiac RTF, Ca2+ fluorescence; inhibition, % at 7.15 µM; hit rate 0.12% among 340,000;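 active = inhibition above the mean inhibition of all tested compounds plus 3 SD, cut at about 17% in these data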;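 also: assay run at fixed EC70 calcium of 1.6 mM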
CRFBP-R2 block = antagonists of CRF-BP/CRF-R2 complex, primary screen, cell-based, HEK293, calcium dye fluorescence, uHTS. inhibition, % at 11.8 µM. hit rate 0.59% among 350,000. CRF-induced calcium fluorescence. AID 588475, 2011;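 active = inhibition of the ligand-induced calcium signal above about 50% at the single tested concentration, limit read from the data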
CRFBP-R2 agonist = agonists of CRF-BP/CRF-R2 complex, primary screen, cell-based, HEK293, calcium dye fluorescence, uHTS; CRF-binding protein / CRF receptor 2 complex (human); calcium dye fluorescence (FLIPR); percent of saturating CRF peptide response; activation, % at 13.2 µM; hit rate 0.46% among 350,000; AID 588473, 2011;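 active = activation of at least 50%, plus an integration ratio under a set limit after plate pattern correction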;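 also: plate controls were neutral control wells without compound for no effect and CRF at EC100 for full effect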
IDE act = human IDE activators in live cells, primary screen, fluorescence polarization, HEK cells, FAbeta-B substrate | activation, % at 5.96 µM | Insulin-degrading enzyme (Homo sapiens), P14735 | hit rate 0.073% among 340,000 | FAbeta-B cleavage; 0% vehicle, 100% cell-free pure enzyme wells;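 active = activation above the mean of all tested compounds plus 3 SD, set per screening campaign, cut at about 17% in these data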
Active calls of the source: *; i = inactive; · = not tested or not shown.

SMILES	cardiac RTF act	IDE cell inh	RTF Ca sens inh	CRFBP-R2 block	CRFBP-R2 agonist	IDE act
COC(=O)c1c(C)[nH]c(O)c1C=Nc1ccc(Oc2ccccc2)cc1	-3.5	4.0	7.8	-83.4	59.3*	3.2
O=Cc1ccc(N2CCCC2)c([N+](=O)[O-])c1	8.4	3.1	-10.9	6.1	-1.8	4.2
CC1CN(S(=O)(=O)c2cccc(C(=O)NCCc3ccc(S(N)(=O)=O)cc3)c2)CC(C)O1 (centres undefined)	-7.2	3.5	7.5	4.2	2.6	-1.1
O=S(=O)(c1cccc(NC(=S)N2CCN(c3ccccc3F)CC2)c1)C(F)F	0.0	5.1	-20.9	-21.2	-0.4	2.2
COc1ccc(NC(=O)c2nc[nH]c2C(=O)NCCCCCNC(=O)OC(C)(C)C)cc1	·	3.4	·	·	·	·
COc1ccc(Cn2c(-c3ccco3)nc3c(c(=O)c4ccccc4n3C)c2=O)cc1	6.8	5.3	0.4	72.0*	-3.7	8.9
CC(C)(CO)NCC#Cc1ccccc1	34.1*	-2.6	-3.5	-2.1	0.8	2.8
COc1cc(/C=C(\C#N)c2nc3ccccc3s2)cc([N+](=O)[O-])c1O	1.8	·	2.3	61.4*	-0.3	-0.1
COc1ccc(NC(=O)/C(Cl)=C(/Cl)S(=O)Cc2ccc(Cl)cc2)cn1 (centres undefined)	-3.0	·	-4.8	-52.8	88.3*	-14.9
O=C(CSc1nccc(=O)[nH]1)Nc1cccc2ccccc12	2.7	-3.8	1.2	2.1	-0.1	0.4
C=CCSc1nnc(NC(=O)c2c(CC)noc2C)s1	-5.7	4.6	-13.4	-0.1	0.2	1.4
CCN(c1ccccc1)S(=O)(=O)c1cc(NC(=O)CSc2n[nH]c(=O)[nH]c2=O)ccc1Cl	-4.3	1.5	-10.1	111.2*	4.2	-4.6
CC(C)NC(=S)N(CCc1ccncc1)C(C)C	2.4	-1.4	1.2	111.7*	0.0	1.2
COc1ccccc1-c1nc2cc(Cl)ccc2c(=O)n1O	-2.0	4.7	-3.5	1.7	1.1	-0.1
CN1CCn2cnc(C(=O)N[C@@H](Cc3ccccc3)C(=O)OC(C)(C)C)c2C1=O	·	·	·	1.6	-0.2	·
CC(=O)Nc1ccc(NC(=O)CCc2c(C)noc2C)cc1	1.8	·	-5.7	-7.3	-2.1	4.1
CCC(=O)N(Cc1c(C)nn(-c2ccccc2)c1Cl)c1ccc(Cl)cc1	1.1	1.4	1.7	67.5*	-1.5	-0.8
COC(=O)c1scc(C)c1NC(=O)c1ccccc1F	1.7	1.7	-4.9	-179.4	203.6*	-2.8
CCc1nc(NCc2ccccc2)c(C#N)c2c1CCCC2	-2.3	1.4	-18.5	-13.7	-0.1	-5.2
C#CCOCCOCCOCCNc1nc(N2CCN(C(=O)Cn3cc(CCO)nn3)CC2)nc(N2CCN(C(=O)[C@H](CCCCN)n3cc(CC(C)O)nn3)CC2)n1 (some centres undefined)	0.2	·	-6.2	53.3*	-2.8	8.2
COC(=O)c1ccc(CSc2nc3c(cnn3-c3ccc(F)cc3)c(=O)[nH]2)o1	4.8	-1.5	-5.7	51.5*	-0.7	-2.1
Cc1c(O)cc2c(c1O)C(=O)CC(c1ccccc1)O2 (centres undefined)	-5.8	4.2	-1.2	-38.2	105.3*	5.4
COc1ccc(N2CCN(C3CCCCC3NS(=O)(=O)c3ccc(Cl)cc3)CC2)cc1 (centres undefined)	-0.4	0.3	-7.5	-37.1	70.2*	9.4
Cc1ccc(CN2CCSc3ccc(C(=O)N4CCN(c5ncccn5)CC4)cc32)cc1	2.0	-3.5	-3.2	62.5*	-3.0	-6.2
O=C1N=c2ccccc2=C1c1sc(Nc2cccc(O)c2)nc1O	-1.3	4.0	-16.2	22.1	-0.6	0.2
SMILES	cardiac RTF act	IDE cell inh	RTF Ca sens inh	CRFBP-R2 block	CRFBP-R2 agonist	IDE act
CCCn1c(=N)n(CC(O)COc2ccc(C)cc2)c2ccccc21 (centres undefined)	11.7	1.6	-4.2	50.9*	0.1	-5.1
Cc1nn(C(C)C(=O)NCCN2CCCC2)c(=O)c2c1sc1ccccc12 (centres undefined)	0.4	0.3	-7.5	-12.7	1.0	-4.2
CCOC(=O)C1CCCN(C(=O)c2ccc(Cl)c(S(=O)(=O)N3CCCCC3)c2)C1 (centres undefined)	-0.7	6.7	-5.6	53.5*	-0.4	4.7
O=C(NN1CCOCC1)c1ccc(Cl)cc1[N+](=O)[O-]	-4.5	2.2	0.3	-8.2	2.0	6.9
CN(CCOc1ccc(Cl)cc1)C(=O)C1CCN(C(=O)c2ccc(Cl)cc2)CC1	5.4	-1.3	-5.4	120.0*	-0.8	4.4
COc1ccc(C(CNc2nc(-c3cccnc3)nc3ccccc23)N(C)C)cc1 (centres undefined)	3.6	5.5	5.8	-6.7	-1.0	-6.5
Cc1cccc(CCNS(=O)(=O)c2ccc3c(c2)NC(=O)CS3)c1	-4.4	0.3	-4.5	11.7	-0.8	6.4
CN1CCCc2cc3c(C(F)(F)F)cc(=O)oc3nc21	37.7*	3.3	-58.5	-92.5	211.6*	9.8
O=C(CN1CCN(c2ccccc2O)CC1)Nc1ccc2c(c1)OCCCO2	-0.1	-2.7	-3.2	-2.8	0.4	4.7
COC(=O)C1=C(C)N(C)C(C)=C(C(=O)OC)C1c1ccc(F)c(Br)c1	-3.5	1.1	0.9	54.8*	-7.7	-2.6
COc1ccc(C(=O)ON=C2CCN(c3ccc([N+](=O)[O-])cc3)CC2)cc1	0.1	10.5	-11.0	20.9	0.4	1.3
O=C1c2ccccc2C(=O)C1(O)O	·	1.8	·	·	·	·
CCCCCn1nc(C)c(/C=N\NC(=O)c2cc(C)oc2C)c1C	6.9	-5.2	-2.3	-175.6	106.9*	-2.3
COc1ccc(C)cc1NCc1ccc([N+](=O)[O-])cc1	-9.6	-4.1	-0.2	27.8	-4.7	7.3
Cn1c2c(c(=O)n(C)c1=O)C(C(F)(F)F)(C(F)(F)F)N=C(c1ccc(Cl)cc1)N2	-2.2	-5.7	-2.7	29.9	83.1*	2.0
O=C1CC(N2CCN(S(=O)(=O)c3ccccc3F)CC2)C(=O)N1c1ccc(F)cc1F (centres undefined)	-3.5	2.8	-6.2	21.5	-1.7	-0.1
Fc1ccccc1CSc1nnnn1-c1ccc2c(c1)OCO2	1.8	-2.8	-3.2	57.5*	0.7	-1.9
